{"source": "PubChem BioAssay AID492948", "about": "(National Center for Advancing Translational Sciences (NCATS), 2010)", "note": "Results filed as inconclusive are left out. Active and inactive are the calls of the source. Calls follow the shape of the dose curve; as a rule, active = well fitted activation curve with a large enough effect; inconclusive = small, poorly fitted or top-dose-only effect; inactive = no such curve, though single readings can be large or run the other way. Potency is read from the fitted curve at half-maximal effect."}
{"test": "qHTS Assay for Agonists of the Relaxin Receptor RXFP1: V1B Hit Validation;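 also: counter-screen in HEK293 cells expressing V1B rather than RXFP1 for selectivity; nearly all actives have a fitted effect of over 65% in size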;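 as to activation: cAMP accumulation with PDE4 inhibitor Ro 20-1724 present during compound exposure; 0% = buffer alone basal and 100% = 29 nM porcine relaxin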", "settings": "HEK293 V1B cells, cAMP TR-FRET, 30 min; series mostly up to 115 µM; activation: at the top concentration", "how_it_was_run": "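HEK293 cells (2000/well) were exposed to compounds for 30 min at 37C with PDE4 inhibitor Ro 20174. cAMP was read by TR-FRET after lysis, normalized to buffer and 29 nM porcine relaxin, and EC50 was fitted by Hill equation.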"}
{"smiles": "CN(Cc1ccccc1)C(=O)c1ccccc1NC(=O)c1ccco1", "activation": "2.47% [at 127 µM] (inactive)"}
{"smiles": "COc1cc(-c2nnc(SCC(=O)N(C)C3CCS(=O)(=O)C3)o2)cc(OC)c1OC", "note": "(stereo not drawn)", "activation": "6.32% [at 44.9 µM] (inactive)"}
{"smiles": "Cc1cc(C)nc(NS(=O)(=O)c2ccc(N3C(=O)c4ccccc4C3=O)cc2)n1", "Potency": "29.8 µM (active)"}
{"smiles": "NC(=O)c1ccccc1NC(=O)CC12CC3CC(CC(C3)C1)C2", "activation": "1.11% [at 127 µM] (inactive)"}
{"smiles": "Nc1c(Cl)cc(-c2[nH]c3cc(C(=O)NCCO)ccc3c(=O)c2O)cc1Cl", "Potency": "34.6 µM (active)"}
{"smiles": "O=C(O)c1ccc(N2C(=O)c3cccc4cccc(c34)C2=O)cc1", "Potency": "74.9 µM (active)"}
{"smiles": "CCC(=O)Nc1ccc(-n2nnnc2SCC(=O)NNC(=O)c2ccco2)cc1", "activation": "1.43% (inactive)"}
{"smiles": "CCn1c(SCC(=O)Nc2ccc(NC(C)=O)cc2)nc2c1c(=O)n(C)c(=O)n2C", "Potency": "30.9 µM (active)"}
{"smiles": "CCN(CC)S(=O)(=O)c1ccc(N2CCOCC2)c(NC(=O)c2cccc(C#N)c2)c1", "Potency": "47.3 µM (active)"}
{"smiles": "CCCn1c(SCC(=O)Nc2ccc(NC(C)=O)cc2)nc2c1c(=O)n(C)c(=O)n2C", "Potency": "38.9 µM (active)"}
{"smiles": "CCOC(=O)C1CCN(C(=O)c2cc3c(=O)n4ccccc4nc3s2)CC1", "Potency": "43.6 µM (active)"}
{"smiles": "CCC(Sc1ccc2nnc(-c3cccnc3)n2n1)C(=O)OC", "note": "(stereo not drawn)", "Potency": "19.4 µM (active)"}
{"smiles": "Cc1cccc(NC(=O)c2ccccc2NC(=O)C2CCCCC2)c1C", "activation": "-3.76% [at 127 µM] (inactive)"}
{"smiles": "CCOC(=O)N1CCN(S(=O)(=O)c2c(C)nc3scc(C)n3c2=O)CC1", "Potency": "24.5 µM (active)"}
{"smiles": "CC(C)Oc1ccc(S(=O)(=O)N2CCOCC2)cc1NC(=O)c1cc([N+](=O)[O-])ccc1N1CCOCC1", "Potency": "37.5 µM (active)"}
{"smiles": "COC(=O)c1nc2ccc(N3CCOCC3)cc2c(C)c1C(=O)OC", "Potency": "34.6 µM (active)"}
{"smiles": "Cc1ccc(-n2nnc3c(=O)n(CC(=O)NCC4CCCO4)cnc32)cc1", "note": "(stereo not drawn)", "Potency": "24.5 µM (active)"}
{"smiles": "Cc1ccc2[nH]c3c(=S)nc[nH]c3c2c1", "Potency": "6.15 µM (active)"}
{"smiles": "Cc1cc2nc3ccc(=[N+](C)C)cc-3sc2cc1N", "activation": "-4.25% (inactive)"}
{"smiles": "CN(C)CCCn1c(SCC(=O)Nc2nc(-c3cccc(Br)c3)cs2)nc2ccccc2c1=O", "activation": "-2.35% (inactive)"}
{"smiles": "Nc1cc2ccncc2c2ccccc12", "activation": "4.06% (inactive)"}
{"smiles": "Cc1nc2scc(C)n2c(=O)c1S(=O)(=O)N1CCN(c2ccccn2)CC1", "Potency": "30.9 µM (active)"}
{"smiles": "O=C(O)CCNc1ccc(NCCC(=O)O)c2c1C(=O)c1ccccc1C2=O", "activation": "1.09% (inactive)"}
{"smiles": "O=C(Nc1ccccc1C(=O)N1CCCCC1)c1ccco1", "activation": "7.89% [at 127 µM] (inactive)"}
{"smiles": "COc1ccc(S(=O)(=O)N2CCOCC2)cc1NC(=O)CSc1ncnc2ccccc12", "Potency": "13.8 µM (active)"}
{"smiles": "CC(=O)Nc1ccc(S(=O)(=O)NCc2cc(=O)n(C)c(=O)n2C)cc1", "Potency": "30.9 µM (active)"}
{"smiles": "Cc1ccnc(NS(=O)(=O)c2ccc(N3C(=O)c4ccccc4C3=O)cc2)n1", "Potency": "14.9 µM (active)"}
{"smiles": "CC(C)n1c(SCC(=O)N2CCN(C(=O)c3ccco3)CC2)nc2c1c(=O)n(C)c(=O)n2C", "Potency": "6.9 µM (active)"}
{"smiles": "Cc1cc(C)n2nc(C(=O)Nc3ccc4c(c3)OCCO4)nc2n1", "Potency": "6.15 µM (active)"}
{"smiles": "CCOc1ccc(NC(=O)CSc2ccc3nnc(-c4cccnc4)n3n2)cc1", "Potency": "38.9 µM (active)"}
{"smiles": "CCOC(=O)CNC(=O)CSc1nc2c(C)cccc2cc1CC", "Potency": "17.3 µM (active)"}
{"smiles": "CC(C(=O)OCC(=O)N(C)C1(C#N)CCCCC1)N1C(=O)c2ccccc2C1=O", "note": "(stereo not drawn)", "Potency": "13.8 µM (active)"}
{"smiles": "N#Cc1c(N)nc(SCC(=O)C23CC4CC(CC(C4)C2)C3)c(C#N)c1-c1ccc(Cl)cc1", "Potency": "12.3 µM (active)"}
{"smiles": "O=C(O)CSc1ccnc2cc(Cl)ccc12", "Potency": "21.8 µM (active)"}
{"smiles": "COc1ccc(OC)c(CNC(=O)C2CCN(C(=O)N(C)C)CC2)c1", "activation": "-3.57% (inactive)"}
{"smiles": "O=c1c2ccccc2cnn1Cc1n[nH]c(=S)n1-c1ccc(F)c(Cl)c1", "Potency": "21.9 µM (active)"}
{"smiles": "C=CCNc1ncnc2c1ncn2C1OC(CO)C(O)C1O", "note": "(stereo not drawn)", "activation": "-32.1% (inactive)"}
{"smiles": "Cc1ccccc1NC(=O)CNc1ccccc1C(=O)NCc1ccco1", "activation": "7.03% [at 127 µM] (inactive)"}
